Experimental data reported in PubChem BioAssay (NCATS).
Results filed as inconclusive are left out. Calls of active or inactive are those of the source. Unless noted, calls follow the shape of the dose curve; as a rule, active = well fitted curve in the direction sought with a large enough effect; inconclusive = small, poorly fitted or top-dose-only effect, or another doubt; inactive = no such curve, though single readings can be large; an effect the other way counts as inactive or inconclusive. Bridge positions count the residues as written; N and C are the ends. Square brackets hold non-standard residues; d marks the D form. Peptide text beside a SMILES is read from it. * marks the point of attachment. Ileψ(thiazoline)Cys = CC[C@H](C)[C@H](N)C1=N[C@H](C(=O)*)CS1; d(aIle) = CC[C@H](C)[C@@H](N)C(=O)O; dOrn = NCCC[C@@H](N)C(=O)O

Experiments:
7G8 = experiment: qHTS profiling for inhibitors of Plasmodium falciparum proliferation (AID 504749); also: nearly all actives have a fitted effect of over 60% in size; also: potency is read from the fitted curve at half-maximal effect; settings: P. falciparum in erythrocytes, SYBR Green DNA, 72 h; series mostly up to 12.8 µM
Summary of the method: (§1)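 SYBR Green fluorescence (ex 485 nm, em 535 nm) reports parasite DNA after 72 h compound exposure of infected red cells at 0.3% parasitemia, 2.5% hematocrit; signal normalized to 0.29 uM artemisinin and vehicle wells.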

AA1029 = experiment: as above; settings: P. falciparum in erythrocytes, SYBR Green DNA, 72 h; series mostly up to 12.8 µM
Summary of the method: as §1

ATS95 = experiment: as above; settings: P. falciparum in erythrocytes, SYBR Green DNA, 72 h; series mostly up to 12.8 µM
Summary of the method: as §1

CP194 = experiment: as above; settings: P. falciparum in erythrocytes, SYBR Green DNA, 72 h; series mostly up to 12.8 µM
Summary of the method: as §1

CP203 = experiment: as above; settings: P. falciparum in erythrocytes, SYBR Green DNA, 72 h; series mostly up to 12.8 µM
Summary of the method: as §1

CP260 = experiment: as above; settings: P. falciparum in erythrocytes, SYBR Green DNA, 72 h; series mostly up to 12.8 µM
Summary of the method: as §1

CP265 = experiment: as above; settings: P. falciparum in erythrocytes, SYBR Green DNA, 72 h; series mostly up to 12.8 µM
Summary of the method: as §1

CP325 = experiment: as above; settings: P. falciparum in erythrocytes, SYBR Green DNA, 72 h; series mostly up to 12.8 µM
Summary of the method: as §1

CP335 = experiment: as above; settings: P. falciparum in erythrocytes, SYBR Green DNA, 72 h; series mostly up to 12.8 µM
Summary of the method: as §1

DFO2036 = experiment: as above; settings: P. falciparum in erythrocytes, SYBR Green DNA, 72 h; series mostly up to 12.8 µM
Summary of the method: as §1

GB4 = experiment: as above; settings: P. falciparum in erythrocytes, SYBR Green DNA, 72 h; series mostly up to 12.8 µM
Summary of the method: as §1

P94_40 = experiment: as above; settings: P. falciparum in erythrocytes, SYBR Green DNA, 72 h; series mostly up to 12.8 µM
Summary of the method: as §1

TAB109 = experiment: as above; settings: P. falciparum in erythrocytes, SYBR Green DNA, 72 h; series mostly up to 12.8 µM
Summary of the method: as §1

[1] = S16 Schwann cell PMP22 intronic element beta-lactamase assay (AID 624044; calls by dose curve; also: nearly all actives have a fitted effect of over 15% in size)
Summary of the method: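 Beta-lactamase reporter under a PMP22 intronic regulatory element in stable S16 rat Schwann cells; 24 h compound exposure. 460 nm blue signal normalized between DMSO (0%) and potassium clavulanate, with 535 nm FRET tracking viability; curves classed by r2 and response.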

[2] = target: Cytochrome P450 2D6 (Homo sapiens) (UniProt P10635); experiment: qHTS Assay for Inhibitors and Substrates of Cytochrome P450 2D6 (AID 891); also: potency is read from the fitted curve at half-maximal effect; nearly all actives have a fitted effect of over 60% in size
Cytochrome P450 2D6 (Homo sapiens), sequence (P10635 whole entry, looked up): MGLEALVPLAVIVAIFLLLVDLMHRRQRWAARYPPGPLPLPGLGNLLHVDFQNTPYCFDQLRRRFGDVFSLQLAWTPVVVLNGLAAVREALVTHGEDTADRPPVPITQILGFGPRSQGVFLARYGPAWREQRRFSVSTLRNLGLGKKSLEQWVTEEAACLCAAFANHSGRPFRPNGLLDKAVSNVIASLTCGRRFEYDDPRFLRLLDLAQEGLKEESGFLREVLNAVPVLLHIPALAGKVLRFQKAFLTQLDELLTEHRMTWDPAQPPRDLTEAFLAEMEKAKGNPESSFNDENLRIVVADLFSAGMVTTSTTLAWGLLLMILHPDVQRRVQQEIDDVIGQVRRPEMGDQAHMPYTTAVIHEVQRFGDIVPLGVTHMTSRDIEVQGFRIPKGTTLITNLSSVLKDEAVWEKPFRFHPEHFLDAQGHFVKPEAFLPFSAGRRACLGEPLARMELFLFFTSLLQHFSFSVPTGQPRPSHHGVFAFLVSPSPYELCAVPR
Summary of the method: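 Luminescent read-out of luciferin formed by 5 nM human CYP2D6 demethylating 30 uM Luciferin-ME EGE (Km level) over 60 min at room temperature after NADPH regeneration addition. Data normalized to full inhibition by 1.43 uM quinidine.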

Measured: Potency

CCOC(=O)O[C@@H](C)OC(=O)[C@@H]1N2C(=O)[C@@H](NC(=O)[C@@H](N)c3ccccc3)[C@H]2SC1(C)C
inactive: 7G8 | AA1029 | ATS95 | CP194 | CP203 | CP260 | CP265 | CP325 | CP335 | DFO2036 | GB4 | P94_40 | TAB109

O=C(O)COCCN1CCN([C@@H](c2ccccc2)c2ccc(Cl)cc2)CC1
inactive: AA1029 | ATS95 | CP194 | CP203 | CP260 | CP265 | CP325 | CP335 | DFO2036 | P94_40 | TAB109

C[C@@H]1C[C@H]2[C@@H]3C[C@H](F)C4=CC(=O)C=C[C@@]4(C)[C@]3(F)[C@H](O)C[C@]2(C)[C@@]1(O)C(=O)CO
inactive: 7G8 | AA1029 | ATS95 | CP194 | CP203 | CP260 | CP265 | CP325 | CP335 | DFO2036 | GB4 | P94_40 | TAB109

Clc1ccc([C@H](Cn2ccnc2)OCc2c(Cl)cccc2Cl)c(Cl)c1
active: 7G8 1.58 µM | CP203 6.42 µM | CP265 3.16 µM | GB4 4.55 µM | P94_40 3.16 µM | TAB109 2.82 µM
inactive: [1]

CCN(CC)CCOC(=O)[C@@H](Cc1cccc2ccccc12)C[C@@H]1CCCO1
inactive: [1] | AA1029 | CP194 | CP203 | CP260 | CP265 | CP325 | CP335 | DFO2036 | GB4 | P94_40 | TAB109

CO[C@@H]1C[C@H](O[C@H]2[C@@H](C)[C@H](O[C@@H]3O[C@@H](C)C[C@@H](N(C)C)[C@@H]3OC(C)=O)[C@H](C)C[C@]3(CO3)C(=O)[C@H](C)[C@H](OC(C)=O)[C@H](C)[C@H](C)OC(=O)[C@@H]2C)O[C@H](C)[C@@H]1OC(C)=O
inactive: [1] | 7G8 | AA1029 | ATS95 | CP194 | CP203 | CP260 | CP265 | CP325 | DFO2036 | P94_40 | TAB109

NC[C@@H]1O[C@@H](O[C@H]2[C@H](O)[C@H](O[C@@H]3O[C@H](CO)[C@@H](O)[C@H](N)[C@@H]3O)[C@@H](N)C[C@H]2N)[C@H](N)C[C@@H]1O
inactive: [1] | 7G8 | AA1029 | ATS95 | CP194 | CP203 | CP260 | CP265 | CP325 | CP335 | DFO2036 | GB4 | P94_40 | TAB109

CC(=O)O[C@H]1C[C@@]2(C)[C@H](C[C@@H](O)[C@H]3[C@@]4(C)CC[C@@H](O)[C@@H](C)[C@H]4CC[C@@]32C)C1=C(CCC=C(C)C)C(=O)O
inactive: AA1029 | ATS95 | CP194 | CP203 | CP260 | CP265 | CP325 | CP335 | GB4 | P94_40 | TAB109

CC[C@H](C)[C@H](N)C1=N[C@H](C(=O)N[C@@H](CC(C)C)C(=O)N[C@@H](CCC(=O)O)C(=O)N[C@@H](C(=O)N[C@H]2CCCCNC(=O)[C@@H](CC(N)=O)NC(=O)[C@@H](CC(=O)O)NC(=O)[C@@H](Cc3cnc[nH]3)NC(=O)[C@@H](Cc3ccccc3)NC(=O)[C@@H]([C@@H](C)CC)NC(=O)[C@@H](CCCN)NC2=O)[C@@H](C)CC)CS1 ({Ileψ(thiazoline)Cys}-LE[d(aIle)]K[dOrn][d(aIle)][dF][dH][dD][dN]; lactam 4-C)
inactive: 7G8 | AA1029 | ATS95 | CP194 | CP203 | CP260 | CP265 | CP325 | CP335 | DFO2036 | GB4 | P94_40 | TAB109

CC[C@](C)(CN(C)C)OC(=O)c1ccccc1
inactive: [1] | 7G8 | AA1029 | ATS95 | CP194 | CP260 | CP265 | CP325 | DFO2036 | P94_40 | TAB109

Cc1cccc(CN2CCN([C@@H](c3ccccc3)c3ccc(Cl)cc3)CC2)c1
active: [2] 3.16 µM | 7G8 3.55 µM
inactive: CP194 | CP203 | CP325

Cc1ccsc1/C=C\C1=NCCCN1C
inactive: [1] | 7G8 | AA1029 | ATS95 | CP194 | CP203 | CP260 | CP265 | CP325 | DFO2036 | GB4 | P94_40 | TAB109

Cc1onc(-c2ccccc2Cl)c1C(=O)N[C@H]1C(=O)N2[C@H]1SC(C)(C)[C@H]2C(=O)O
inactive: [1] | AA1029 | ATS95 | CP194 | CP203 | CP260 | CP265 | CP325 | CP335 | GB4 | P94_40 | TAB109

C[C@H](O)Cn1cnc2c1c(=O)n(C)c(=O)n2C
inactive: [1] | 7G8 | AA1029 | ATS95 | CP194 | CP203 | CP260 | CP265 | CP325 | CP335 | GB4 | P94_40 | TAB109
